Reference: PubChem BioAssay (NCI)
About 79,000 compounds went through this panel and 15% of them were active in at least one assay; those are over-represented in the sample as a whole. Active and inactive are the calls of the source. No stated cut-off is given here; in the data, active means growth inhibition above about 70%; inactive means the rest.

What was measured:
[1] = NCI Yeast Anticancer Drug Screen. Data for the rad50 strain (AID 155);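 further: 0% = growth of vehicle-only cultures of the same strain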; conditions: S. cerevisiae rad50 strain growth inhibition, stronger effect = higher value
Procedure, shortened: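 Readout: growth inhibition relative to vehicle-treated cultures. Compound exposure was carried out in a genetically defined yeast strain deficient in DNA damage repair.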

[2] = NCI Yeast Anticancer Drug Screen. Data for the mec2-1 strain (AID 157); conditions: S. cerevisiae mec2-1 strain, stronger effect = higher value
Procedure, shortened: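 Readout is yeast growth inhibition, normalised to vehicle-treated controls, in the mec2-1 strain exposed to compound.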

[3] = NCI Yeast Anticancer Drug Screen. Data for the sgs1 mgt1 strain (AID 161);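 further: 0% = growth of cultures given vehicle only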; conditions: S. cerevisiae sgs1 mgt1 strain, stronger effect = higher value
Procedure, shortened: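 Percent growth inhibition was derived by comparing compound-exposed mutant yeast with vehicle-exposed cultures. The strain carries alterations in DNA damage repair.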

[4] = NCI Yeast Anticancer Drug Screen. Data for the cln2 rad14 strain (AID 165);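 further: 0% = growth equal to vehicle treated cultures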; conditions: S. cerevisiae cln2 rad14 strain, stronger effect = higher value
Procedure, shortened: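 Relative to vehicle controls, growth inhibition of compound-treated cln2 rad14 yeast was recorded.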

[5] = NCI Yeast Anticancer Drug Screen. Data for the bub3 strain (AID 167); conditions: S. cerevisiae bub3 mutant strain, stronger effect = higher value
Procedure, shortened: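 Readout: yeast growth inhibition, expressed relative to vehicle-only wells. The test organism is a mutant strain from a panel with lesions in DNA repair or checkpoint genes.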

[6] = NCI Yeast Anticancer Drug Screen. Data for the mlh1 rad18 strain (AID 175); conditions: S. cerevisiae mlh1 rad18 strain growth inhibition, stronger effect = higher value
Procedure, shortened: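 Test agents were incubated with a yeast strain of defined genotype (DNA damage repair defect). Inhibition of growth was derived by comparison with vehicle-exposed cultures.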

[7] = at 5.0 µM (retest, dose inferred, filed as 0.5)
[8] = at 50.0 µM (retest, dose inferred, filed as 5.0)

Measured: growth inhibition

CC(C)CC(C)(c1ccc(O)cc1)c1ccc(O)cc1
active: [1]; [7] 81% | [1]; [8] 98% | [1]; at 50.0 µM 92% | [2]; [7] 78% | [2]; [8] 99% | [2]; at 50.0 µM 93.5% | [3]; [7] 99% | [3]; [8] 99% | [3]; at 50.0 µM 93.8% | [4]; [7] 80% | [4]; [8] 99% | [4]; at 50.0 µM 92.6% | [5]; [7] 98% | [5]; [8] 99% | [5]; at 50.0 µM 92.2% | [6]; [8] 99% | [6]; at 50.0 µM 92.3%
inactive: [6]; [7] 68%

Cc1ccc(OP(=O)(Oc2ccc(C)cc2)Oc2ccc(C)cc2)cc1.Cc1ccc(OP(=O)(Oc2ccc(C)cc2)Oc2ccc(C)cc2)cc1.Cc1ccc(OP(=O)(Oc2ccc(C)cc2)Oc2ccc(C)cc2)cc1.Cc1ccc(OP(=O)(Oc2ccc(C)cc2)Oc2cccc(C)c2)cc1.[Cd+2].[O-][Cl+3]([O-])([O-])O
inactive: [1]; [7] 12% | [1]; [8] 64% | [1]; at 50.0 µM 58.6% | [2]; [7] 6% | [2]; [8] 33% | [2]; at 50.0 µM 45% | [3]; [7] 9% | [3]; [8] 29% | [3]; at 50.0 µM 20% | [4]; [7] -11% | [4]; [8] 32% | [4]; at 50.0 µM 62.6% | [5]; [7] 10% | [5]; [8] 23% | [5]; at 50.0 µM 36.6% | [6]; [7] 10% | [6]; [8] 36% | [6]; at 50.0 µM 39.2%

Oc1c(Cl)c(Cl)cc(Cl)c1Cc1c(Cl)cc(Cl)c(Cl)c1[O][Pb]([c]1ccccc1)([c]1ccccc1)[c]1ccccc1
active: [1]; [7] 99% | [1]; [8] 87% | [1]; at 50.0 µM 99.5% | [2]; [7] 99% | [2]; [8] 90% | [2]; at 50.0 µM 99.5% | [3]; [7] 99% | [3]; [8] 89% | [3]; at 50.0 µM 99.7% | [4]; [7] 99% | [4]; [8] 87% | [4]; at 50.0 µM 99% | [5]; [7] 99% | [5]; [8] 89% | [5]; at 50.0 µM 99.3% | [6]; [7] 99% | [6]; [8] 87% | [6]; at 50.0 µM 99.5%

C[CH2][Sn]([F])([CH2]C)[CH2]C
active: [1]; [8] 75% | [1]; at 50.0 µM 86.6% | [2]; [8] 92% | [2]; at 50.0 µM 89.7% | [3]; [8] 90% | [3]; at 50.0 µM 88.6% | [5]; [8] 76% | [5]; at 50.0 µM 88.6% | [6]; [8] 89% | [6]; at 50.0 µM 88.3%
inactive: [1]; [7] 8% | [2]; [7] 6% | [3]; [7] 9% | [4]; [7] -6% | [4]; [8] 60% | [4]; at 50.0 µM 64.2% | [5]; [7] 3% | [6]; [7] 5%

CCC[CH2][Sn]([CH2]CCC)[S]CC(N)C(=O)O (stereo not given)
inactive: [1]; [7] 63% | [2]; [7] 67% | [3]; [7] 56% | [4]; [7] 49% | [6]; [7] 62%
active: [1]; [8] 98% | [1]; at 50.0 µM 98.5% | [2]; [8] 99% | [2]; at 50.0 µM 98.5% | [3]; [8] 95% | [3]; at 50.0 µM 98.1% | [4]; [8] 98% | [4]; at 50.0 µM 98.1% | [5]; [7] 80% | [5]; [8] 99% | [5]; at 50.0 µM 98% | [6]; [8] 98% | [6]; at 50.0 µM 97.9%

OC1C2[C@@H](O)CCCN2C[C@@H](O)[C@H]1O (stereo not given in full)
inactive: [1]; [7] 15% | [1]; [8] 21% | [1]; at 50.0 µM -45.2% | [2]; [7] 11% | [2]; [8] 13% | [2]; at 50.0 µM -59% | [3]; [7] 5% | [3]; [8] 14% | [3]; at 50.0 µM -34.5% | [4]; [7] 5% | [4]; [8] 20% | [4]; at 50.0 µM 8.4% | [5]; [7] 6% | [5]; [8] 8% | [5]; at 50.0 µM 4.95% | [6]; [7] 14% | [6]; [8] 58% | [6]; at 50.0 µM -15.3%

Oc1c(Cl)c(Cl)cc(Cl)c1Cl
inactive: [1]; [7] 8% | [1]; at 50.0 µM 23.5% | [2]; [7] 7% | [2]; at 50.0 µM 68.9% | [3]; [7] 34% | [3]; at 50.0 µM 61.1% | [4]; [7] -27% | [5]; [7] 13% | [5]; at 50.0 µM 48.3% | [6]; [7] -6% | [6]; at 50.0 µM 61.8%
active: [1]; [8] 90% | [2]; [8] 97% | [3]; [8] 95% | [4]; [8] 94% | [4]; at 50.0 µM 79.8% | [5]; [8] 92% | [6]; [8] 92%

CCN1CCC(O)(c2ccc(O)cc2)C(C(=O)c2ccc(O)cc2)C1 (stereo not given)
inactive: [1]; [7] -9% | [1]; [8] -9% | [2]; [7] -9% | [2]; [8] 8% | [3]; [7] 6% | [3]; [8] 13% | [4]; [7] 18% | [4]; [8] 21% | [4]; at 50.0 µM 7.1% | [5]; [7] -9% | [5]; [8] 19% | [5]; at 50.0 µM 13.3% | [6]; [7] 1% | [6]; [8] 29%
active: [1]; at 50.0 µM 72% | [2]; at 50.0 µM 82.6% | [3]; at 50.0 µM 91.3% | [6]; at 50.0 µM 86.7%

COc1cc2c(cc1OC)C(OC)N(C)c1c-2ccc2cc3c(cc12)OCO3 (stereo not given)
inactive: [1]; [7] 16% | [1]; [8] 41% | [1]; at 50.0 µM 3.45% | [2]; [7] 9% | [2]; [8] 12% | [2]; at 50.0 µM -48% | [3]; [7] 7% | [3]; [8] 30% | [3]; at 50.0 µM -22.1% | [4]; [7] 16% | [4]; [8] 33% | [4]; at 50.0 µM 6.7% | [5]; [7] 2% | [5]; [8] 30% | [5]; at 50.0 µM -40% | [6]; [7] 17% | [6]; [8] 24% | [6]; at 50.0 µM -21.8%

CO[C@@]12[C@@H]3N[C@@H]3CN1C1=C(C(=O)C(N(C)c3ccc(O)cc3)=C(C)C1=O)[C@@H]2COC(N)=O
active: [1]; at 50.0 µM 81.9% | [2]; [8] 70% | [2]; at 50.0 µM 76% | [6]; [8] 96% | [6]; at 50.0 µM 83.2%
inactive: [1]; [7] 21% | [1]; [8] 64% | [2]; [7] 24% | [3]; [7] -7% | [3]; [8] 44% | [3]; at 50.0 µM 68.4% | [4]; [7] 1% | [4]; [8] 62% | [4]; at 50.0 µM 65% | [5]; [7] -5% | [5]; [8] 30% | [5]; at 50.0 µM 53.2% | [6]; [7] 33%
